Our source for the reporter increase values is PubChem BioAssay AID602393 (Broad Institute, 2012).

Among all 350,000 compounds or so, about 7,000 (2%) were called active. Rule as the data show it: active = activation above about 40%; inconclusive = no clear call, values can overlap the other calls; inactive = below that. This excerpt belongs to a sample that is enriched for actives.

The assay in a line: Bmi1 luciferase reporter increase in mESCs, primary screen, esBAF inhibitor project, mouse ES cells, Bmi1 luciferase knock-in, single point (AID 602393).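 Also: 0% = median of the plate's neutral control wells and 100% = double that signal; a rise in the Bmi1 reporter signal indicates esBAF inhibition.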 Conditions: 24 h, at 12.5 µM, hits give high values, 100% = twice the neutral-well signal. A general note: Reporter assays use an easily measured gene product as a stand-in for the process of interest.
For `COc1ccc(-n2c(SC)nc(O)cc2=O)cc1`, the reporter increase was -1.49% (inactive). Consider `CCCNC(=O)N(C)C[C@H]1Oc2ncc(-c3ccc(F)cc3)cc2C(=O)N([C@H](C)CO)C[C@H]1C`, for which the reporter increase is 1.97% (inactive). For the molecule `CCc1cccc(NC(=O)COC(=O)c2cc(=O)c3ccccc3o2)c1`, the reporter increase is 8.66% (inactive). Under `CC(C)NC(=O)N(C)C[C@@H]1Oc2c(cccc2N(C)C)C(=O)N([C@@H](C)CO)C[C@H]1C` stands -5.01% (inactive). For the molecule `C[C@@H]1CCCCO[C@H](CN(C)S(=O)(=O)c2ccccc2)[C@H](C)CN([C@@H](C)CO)C(=O)c2cc(N(C)C)ccc2O1`, the reporter increase is -0.863% (inactive). As to `Cn1c(SCC(=O)N2CCCC2)nnc1-c1ccc2c(c1)OCO2`, the reporter increase was 1.7% (inactive). As for `O=C1c2ccccc2C(=O)N1CCCCCCN1C(=O)c2ccccc2C1=O`, the reporter increase was 5.74% (inactive).

In the case of `CN1CCN(CCNC(=O)Nc2ccccc2[N+](=O)[O-])CC1`, the reporter increase is -5.22% (inactive). With `CO[C@H]1CN(C)C(=O)c2ccc(NC(=O)c3cccc(Oc4ccccc4)c3)cc2OC[C@@H](C)NC[C@H]1C`, the reporter increase was -1.39% (inactive). As for `C[C@@H]1CN([C@@H](C)CO)S(=O)(=O)c2ccc(-c3cccnc3)cc2O[C@H]1CN(C)CC1CCOCC1`, the reporter increase was 2.46% (inactive). Turning to `Cc1csc(NC(=O)c2ccc(C)s2)n1`, the reporter increase was 50.8% (active). For the molecule `O=C(CN1C(=O)COc2ccc(Cl)cc21)Nc1ccc(N2CCOCC2)cc1`, the reporter increase is -1.03% (inactive). Take `CC(C)NC(=O)Nc1ccc2c(c1)C(=O)N(C)[C@@H]1CC[C@H](CC(=O)NCC3CCCCC3)O[C@@H]1CO2`: the reporter increase was 7.05% (inactive). For the molecule `CN(C)S(=O)(=O)c1ccc2oc(SCC(=O)Nc3ccccc3F)nc2c1`, the reporter increase is 56% (active). Next, `Cc1noc(C)c1NC(=O)N(C)C[C@@H]1Oc2ccc(NS(=O)(=O)c3ccc(Cl)cc3)cc2C(=O)N([C@@H](C)CO)C[C@H]1C`: -6.44% (inactive); `O=C(NCCc1ccccc1)c1cccc(NC(=O)c2ccccc2)c1`: 42.6% (active); `c1ccc2c(c1)CCc1snnc1-2`: -3.35% (inactive). On to `COc1cccc(-c2cnc3c(NC(C)=O)cc(-c4cccc(NC(C)=O)c4)cn23)c1`, for which the reporter increase was 6.31% (inactive). Regarding `Cc1ccc(S(=O)(=O)NCC[C@H]2CC[C@@H](NC(=O)C3CCOCC3)[C@@H](CO)O2)cc1`, the reporter increase was -2.84% (inactive). On to `COc1cccc(C2CC(c3ccccc3)=NN2S(=O)(=O)c2ccccc2)c1OC` (stereo unspecified), for which the reporter increase is -2.12% (inactive). Regarding `CCOC(=O)c1cc(-c2sc(NC(=O)c3ccccc3)nc2C)n(Cc2ccccc2)n1`, the reporter increase was 56% (active).

Consider `O=C(C[C@@H]1CC[C@@H](NC(=O)c2cccnc2)[C@H](CO)O1)NCCN1CCCCC1`, for which the reporter increase is -6.27% (inactive). As for `Cc1cccc(C)c1OCCN1CCOCC1`, the reporter increase is -3.46% (inactive). Under `O=C(Nc1ccc(C(=O)NCc2ccccc2Cl)cc1)C1=CSCCO1` stands 44% (active); under `O=C(Nc1ccccc1C(=O)Nc1ccncc1)c1ccc([N+](=O)[O-])cc1`, -2.66% (inactive); under `COc1ccc(-c2cnc3c(c2)C(=O)N([C@@H](C)CO)C[C@@H](C)[C@H](CN(C)C(=O)C2CCCCC2)O3)cc1`, 2.07% (inactive). As for `COc1cc2ccccc2cc1C(=O)Nc1ccccc1C`, the reporter increase was 71.4% (active). Regarding `O=C(C[C@@H]1C=C[C@H](NC(=O)C2CCOCC2)[C@H](CO)O1)NCc1ccncc1`, the reporter increase was 5.38% (inactive). Turning to `O=C(NCCc1cccc(F)c1)C1CCCN(c2nc3ccccc3s2)C1` (stereo unspecified), the reporter increase was 3.83% (inactive). Under `COc1ccccc1CNC(=O)COC(=O)c1sc(C)nc1C` stands 6.65% (inactive). Under `O=C(C[C@@H]1CC[C@H]2[C@@H](COC[C@@H](O)CN2S(=O)(=O)c2cccc(F)c2)O1)NCCCN1CCOCC1` stands 2.86% (inactive). Next, `COc1cc(C(=O)NCC2(c3ccccc3)CCCC2)ccc1OC(C)C`: -10.2% (inactive); `CC(C)NC(=O)N[C@@H]1CC[C@H](CCn2cc(-c3ccccc3)nn2)O[C@H]1CO`: 1.66% (inactive). `C[C@@H]1CCCCO[C@H](CN(C)C(=O)NC2CCCCC2)[C@H](C)CN([C@@H](C)CO)C(=O)c2cc(NC(=O)Nc3ccc(F)cc3)ccc2O1`: the reporter increase was 3.4% (inactive). In the case of `Cc1ccc(OC(=O)c2c(C)nn(-c3ccccc3)c2C)cc1`, the reporter increase is 65% (active). Next, `O=[N+]([O-])c1ccc(N2CCOCC2)cc1`: 6.61% (inactive); `Cc1ccc(S(=O)(=O)N2C[C@H](O)COC[C@@H]3O[C@H](CC(=O)N[C@H]4CCN(Cc5ccccc5)C4)CC[C@H]32)cc1`: -2.58% (inactive); `CCOC(=O)c1[nH]c2ccc(C)cc2c1N=C(C)N(C)C`: 1.77% (inactive). Under `Cc1cc(=O)c2ccc(NC(=O)c3ccccc3)cc2[nH]1` stands 1.23% (inactive); under `O=C1N=C(N2CCc3ccccc3C2)S/C1=C\c1ccc(O)cc1`, -1.11% (inactive); under `Cc1cccc(N2C(=O)SC(N(CC(=O)O)c3cccc(C)c3)C2=O)c1` (stereo unspecified), 51.9% (active). As for `CO[C@@H]1CN(C)C(=O)c2ccc(NS(C)(=O)=O)cc2OC[C@@H](C)N(CC2CC2)C[C@@H]1C`, the reporter increase is 1.93% (inactive).

Take `Cc1ccc(Cc2c(-c3ccco3)nc3ccc(Cl)cn23)cc1`: the reporter increase is -7.76% (inactive).

As to `CCc1ccc(NC(=O)C(=O)NNC(=O)c2cccs2)cc1`, the reporter increase was 12.8% (inactive). Turning to `Cc1nc2ccc(NC(=O)c3cccc(S(=O)(=O)N4CCOCC4)c3)cc2s1`, the reporter increase is 7.36% (inactive). With `Clc1cccc(Cc2c(-c3cccc(Cl)c3)nc3ccc(Cl)cn23)c1`, the reporter increase was 35.2% (inactive).

`CNC[C@H]1Oc2ccc(NC(=O)Nc3ccc4c(c3)OCO4)cc2CC(=O)N([C@H](C)CO)C[C@H]1C`: the reporter increase was 0.772% (inactive). Under `Cc1cc(C(=O)NCCc2ccc(Cl)cc2)n(-c2ccccc2)n1` stands -4.28% (inactive); under `COC(=O)CCC(=O)N1CCCC(CO)(Cc2ccccc2)C1` (stereo unspecified), 88.3% (active). Take `C[C@H](CO)N1C[C@H](C)[C@@H](CN(C)CC2CC2)OCCCC[C@H](C)Oc2ccc(NC(=O)Nc3ccccc3)cc2C1=O`: the reporter increase is 2.38% (inactive). Next, `Nc1nnnn1/N=C/c1cccs1`: 2.23% (inactive); `COc1ccccc1NC(=O)N(C)C[C@@H]1Oc2ncc(Br)cc2C(=O)N([C@@H](C)CO)C[C@@H]1C`: -5.49% (inactive); `O=C(Nc1cccnc1Cl)c1cc(-c2ccccc2O)on1`: 65% (active). As to `C/C=C/c1ccc([C@H]2[C@@H](CO)N(C(C)=O)[C@H]2CNC(=O)c2ccncc2)cc1`, the reporter increase was 2.82% (inactive). `CCC(=O)Nc1ccc2c(c1)C(=O)N(C)[C@@H]1CC[C@@H](CC(=O)Nc3cccc(OC)c3)O[C@@H]1CO2`: the reporter increase was -2.81% (inactive). Consider `Cc1cc(NC(=O)c2cc3ccccc3o2)no1`, for which the reporter increase is 20.5% (inactive). `COc1ccccc1OCCCC(=O)Nc1ccc2c(c1)OCCO2`: the reporter increase was 4.46% (inactive). Next, `COc1cccc(C(=O)NNC(=O)/C=C/c2ccccc2)c1`: -6.98% (inactive); `COc1ccc(NC(=O)N(C)C[C@@H]2OCCCC[C@H](C)Oc3ccc(NS(=O)(=O)c4cn(C)cn4)cc3C(=O)N([C@@H](C)CO)C[C@@H]2C)cc1`: 1.74% (inactive); `CN(C(=O)COC(=O)c1cc(=O)[nH]c2ccccc12)C1CCCCC1`: 59.3% (active). Consider `CCC(=O)N(C)C[C@@H]1Oc2cc(C#CC(C)(C)O)ccc2S(=O)(=O)N([C@@H](C)CO)C[C@@H]1C`, for which the reporter increase is 1.13% (inactive). Under `Cc1ccc(C(=O)COC(=O)CCN2C(=O)C3C4CCC(C4)C3C2=O)cc1C` (stereo unspecified) stands 0.309% (inactive); under `COCC#Cc1cnc2c(c1)C(=O)N([C@@H](C)CO)C[C@@H](C)[C@@H](CN(C)C(=O)c1cccnc1)O2`, 3.33% (inactive).

Regarding `COc1ccc(-c2nnc(NC(=O)CS(=O)(=O)c3ccc(Cl)cc3)o2)c(OC)c1`, the reporter increase was -8.93% (inactive).

As for `CO[C@@H](CN(C)S(=O)(=O)c1ccc(F)cc1)[C@H](C)CN(C(=O)Nc1ccccc1F)[C@@H](C)CO`, the reporter increase is 7.4% (inactive). On to `N#CC(=C1SC=CS1)c1nc(-c2ccccc2)cs1`, for which the reporter increase is 56.6% (active). With `C[C@@H](NC(=O)[C@H]1[C@H](CO)[C@H]2Cn3c(cccc3=O)[C@H]2N1C(=O)C1CC1)c1ccccc1`, the reporter increase is 2.89% (inactive).

As for `COc1ccc(CN(C)C[C@@H]2OCCCC[C@H](C)Oc3ccc(NS(=O)(=O)c4ccc(F)cc4)cc3C(=O)N([C@@H](C)CO)C[C@@H]2C)cc1`, the reporter increase was -7.82% (inactive). Consider `O=C(C[C@@H]1CC[C@@H]2[C@H](COC[C@H](O)CN2C(=O)Cc2ccccc2)O1)NC1CCC1`, for which the reporter increase is -8.39% (inactive). Next, `COc1ccc(CN(C)C[C@H]2OCCCC[C@H](C)Oc3ccc(NC(=O)NC4CCCCC4)cc3C(=O)N([C@@H](C)CO)C[C@@H]2C)cc1`: 2.7% (inactive); `N#C[C@H]1[C@@H](c2ccc(C3=CCCCC3)cc2)[C@@H](CO)N1C(=O)NC1CCCCC1`: 7.57% (inactive); `C[C@H]1CCCCO[C@@H](CN(C)Cc2ccncc2)[C@@H](C)CN([C@@H](C)CO)C(=O)c2cc(NC(=O)Nc3ccc(F)cc3)ccc2O1`: -1.97% (inactive). For the molecule `CCOC(=O)c1cc2n(c1C)-c1ccccc1C2=O`, the reporter increase is 47.8% (active). In the case of `C1=C(CCNc2ncnc3c2cnn3-c2ccccc2)CCCC1`, the reporter increase was 69.7% (active). For `CO[C@@H]1CC[C@H]2CCN(C)C(=O)C[C@@H](c3ccccc3)CN(C)C(=O)c3cc(C#N)ccc3OC[C@@H]1O2`, the reporter increase is 3.4% (inactive). Under `Cc1ccc(S(=O)(=O)Nc2ccc3c(c2)C(=O)N([C@@H](C)CO)C[C@@H](C)[C@H](CN(C)Cc2ccncc2)O3)cc1` stands 2.63% (inactive).
